# In article PMC7862700, “An all-to-all approach to the identification of sequence-specific readers for epigenetic DNA modifications on cytosine”:
# How the values were obtained:
# Test in all cases: DAPPL (digital affinity profiling via proximity ligation, sequencing); 10 mM Tris-HCl pH 7.5, 50 mM NaCl, 1 mM DTT, 4% glycerol, room temperature, 30 min; GST-TFs on glutathione beads, 16-mer random dsDNA library, 0.1% formaldehyde crosslink after washing; high values mean tight binding
# Conditions in all cases: protein: recombinant; tags: N-terminal GST; dsDNA, one strand shown
# [1] = molecular target: T1, GABPA (Homo sapiens, UniProt Q06546 1-454)
# T1 sequence: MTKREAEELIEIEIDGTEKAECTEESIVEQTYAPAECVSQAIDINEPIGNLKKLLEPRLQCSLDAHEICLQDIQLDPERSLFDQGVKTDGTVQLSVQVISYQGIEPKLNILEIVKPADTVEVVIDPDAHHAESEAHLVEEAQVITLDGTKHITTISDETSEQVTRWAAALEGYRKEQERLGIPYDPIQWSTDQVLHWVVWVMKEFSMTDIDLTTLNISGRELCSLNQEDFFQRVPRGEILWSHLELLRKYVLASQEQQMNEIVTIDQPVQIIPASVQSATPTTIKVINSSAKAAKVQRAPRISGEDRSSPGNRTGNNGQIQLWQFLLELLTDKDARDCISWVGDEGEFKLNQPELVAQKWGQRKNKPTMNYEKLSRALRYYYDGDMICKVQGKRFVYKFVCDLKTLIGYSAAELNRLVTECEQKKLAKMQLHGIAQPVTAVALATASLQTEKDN
# Method in brief: (§1)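 A tag-only sample was pooled with DNA-barcoded human transcription factors that had been expressed in yeast as GST fusions and captured on glutathione beads. The pools were incubated for 30 min at room temperature with 200 nmole of a random double-stranded 16-mer DNA library in Tris/NaCl/DTT/glycerol buffer, then washed, crosslinked with 0.1% formaldehyde, proximity-ligated (BsaI/T4 ligase, 1 h, 37 °C), PCR-amplified and sequenced on an Illumina NextSeq500. Binding signal is each hexamer's read frequency for a factor divided by its frequency for the tag-only sample.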
# [2] = molecular target: ELF1 (Homo sapiens, UniProt P32519 1-619)
# ELF1, sequence (P32519 whole entry): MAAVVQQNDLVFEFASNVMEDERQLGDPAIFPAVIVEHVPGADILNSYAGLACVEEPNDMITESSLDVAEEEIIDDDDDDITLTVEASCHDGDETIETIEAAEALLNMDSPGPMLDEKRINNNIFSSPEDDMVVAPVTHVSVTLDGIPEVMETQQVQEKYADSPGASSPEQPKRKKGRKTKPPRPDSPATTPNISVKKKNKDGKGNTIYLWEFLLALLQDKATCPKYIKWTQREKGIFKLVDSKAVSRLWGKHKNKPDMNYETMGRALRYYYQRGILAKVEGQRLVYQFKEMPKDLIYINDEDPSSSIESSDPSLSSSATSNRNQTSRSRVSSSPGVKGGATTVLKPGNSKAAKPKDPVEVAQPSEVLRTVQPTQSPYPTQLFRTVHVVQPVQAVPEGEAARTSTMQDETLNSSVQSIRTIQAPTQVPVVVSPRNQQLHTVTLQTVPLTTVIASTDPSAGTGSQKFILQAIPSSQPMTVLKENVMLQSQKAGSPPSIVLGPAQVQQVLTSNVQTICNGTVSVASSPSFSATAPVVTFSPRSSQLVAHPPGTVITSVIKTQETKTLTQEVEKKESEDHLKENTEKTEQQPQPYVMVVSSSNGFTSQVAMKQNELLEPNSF
# Method in brief: as §1
# [3] = molecular target: T2, EHF (Homo sapiens, UniProt Q9NZC4 1-300)
# T2 sequence: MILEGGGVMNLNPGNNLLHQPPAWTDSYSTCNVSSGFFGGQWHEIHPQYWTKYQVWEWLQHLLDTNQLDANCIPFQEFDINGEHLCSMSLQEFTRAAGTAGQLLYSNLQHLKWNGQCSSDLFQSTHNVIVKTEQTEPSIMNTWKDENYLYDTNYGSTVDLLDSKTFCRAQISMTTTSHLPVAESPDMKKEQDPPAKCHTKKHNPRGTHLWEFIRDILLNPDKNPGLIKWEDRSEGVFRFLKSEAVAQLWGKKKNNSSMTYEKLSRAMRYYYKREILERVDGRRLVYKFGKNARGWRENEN
# Method in brief: as §1
# [4] = molecular target: SPIB (Homo sapiens, UniProt Q01892 1-262)
# SPIB, sequence (Q01892 whole entry): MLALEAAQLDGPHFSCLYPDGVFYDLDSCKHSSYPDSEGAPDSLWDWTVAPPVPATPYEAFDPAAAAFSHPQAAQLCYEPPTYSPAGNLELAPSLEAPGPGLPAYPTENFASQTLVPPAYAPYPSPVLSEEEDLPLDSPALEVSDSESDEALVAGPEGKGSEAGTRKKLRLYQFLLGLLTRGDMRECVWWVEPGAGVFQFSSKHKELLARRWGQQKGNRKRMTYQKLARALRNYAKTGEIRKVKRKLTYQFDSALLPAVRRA
# Method in brief: as §1
# [5] = molecular target: ETV5 (Homo sapiens, UniProt P41161 1-510)
# ETV5, sequence (P41161 whole entry): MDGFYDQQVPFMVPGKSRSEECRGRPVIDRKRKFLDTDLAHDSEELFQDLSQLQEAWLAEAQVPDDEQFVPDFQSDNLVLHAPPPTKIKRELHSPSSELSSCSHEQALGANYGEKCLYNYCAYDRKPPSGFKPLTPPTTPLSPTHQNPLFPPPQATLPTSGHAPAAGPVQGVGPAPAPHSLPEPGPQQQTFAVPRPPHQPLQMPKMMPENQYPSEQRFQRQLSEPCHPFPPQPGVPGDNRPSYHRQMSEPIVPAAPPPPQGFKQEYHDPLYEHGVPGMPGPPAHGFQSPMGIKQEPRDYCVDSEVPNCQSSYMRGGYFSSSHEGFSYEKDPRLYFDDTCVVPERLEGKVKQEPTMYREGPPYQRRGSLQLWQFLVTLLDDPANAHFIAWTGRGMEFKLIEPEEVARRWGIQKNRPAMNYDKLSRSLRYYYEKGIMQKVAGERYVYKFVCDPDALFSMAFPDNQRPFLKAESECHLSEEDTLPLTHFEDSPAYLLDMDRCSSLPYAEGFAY
# Method in brief: as §1
# [6] = molecular target: T3, ELK4 (Homo sapiens, UniProt P28324-2 1-405)
# T3 sequence: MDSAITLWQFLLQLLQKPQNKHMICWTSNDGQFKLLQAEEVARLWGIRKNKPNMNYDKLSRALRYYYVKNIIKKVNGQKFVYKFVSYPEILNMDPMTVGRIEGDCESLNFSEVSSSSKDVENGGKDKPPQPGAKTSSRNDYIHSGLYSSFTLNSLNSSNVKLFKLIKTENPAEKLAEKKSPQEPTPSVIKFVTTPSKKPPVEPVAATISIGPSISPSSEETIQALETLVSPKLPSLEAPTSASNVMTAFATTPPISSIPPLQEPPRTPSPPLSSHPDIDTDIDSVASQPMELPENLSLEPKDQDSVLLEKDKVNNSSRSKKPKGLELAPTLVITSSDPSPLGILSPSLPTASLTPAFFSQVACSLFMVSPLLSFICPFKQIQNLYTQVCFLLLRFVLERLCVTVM
# Method in brief: as §1
# [7] = molecular target: ETV1 (Homo sapiens, UniProt P50549 1-477)
# ETV1, sequence (P50549 whole entry): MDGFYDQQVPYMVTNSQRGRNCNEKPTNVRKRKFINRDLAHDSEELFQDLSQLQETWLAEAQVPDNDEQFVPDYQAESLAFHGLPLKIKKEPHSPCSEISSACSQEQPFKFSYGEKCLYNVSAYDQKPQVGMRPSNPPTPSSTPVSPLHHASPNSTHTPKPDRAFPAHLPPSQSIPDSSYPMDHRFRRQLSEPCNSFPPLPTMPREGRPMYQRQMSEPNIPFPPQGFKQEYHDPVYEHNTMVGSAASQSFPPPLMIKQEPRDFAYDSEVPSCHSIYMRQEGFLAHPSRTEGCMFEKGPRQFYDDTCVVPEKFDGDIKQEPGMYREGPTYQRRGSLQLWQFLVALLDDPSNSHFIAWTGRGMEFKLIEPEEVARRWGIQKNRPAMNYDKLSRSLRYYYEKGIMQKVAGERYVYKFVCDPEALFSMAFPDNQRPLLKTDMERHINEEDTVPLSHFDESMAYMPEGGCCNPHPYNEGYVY
# Method in brief: as §1
# [8] = molecular target: T4, ERF (Homo sapiens, UniProt P50548 1-548)
# T4 sequence: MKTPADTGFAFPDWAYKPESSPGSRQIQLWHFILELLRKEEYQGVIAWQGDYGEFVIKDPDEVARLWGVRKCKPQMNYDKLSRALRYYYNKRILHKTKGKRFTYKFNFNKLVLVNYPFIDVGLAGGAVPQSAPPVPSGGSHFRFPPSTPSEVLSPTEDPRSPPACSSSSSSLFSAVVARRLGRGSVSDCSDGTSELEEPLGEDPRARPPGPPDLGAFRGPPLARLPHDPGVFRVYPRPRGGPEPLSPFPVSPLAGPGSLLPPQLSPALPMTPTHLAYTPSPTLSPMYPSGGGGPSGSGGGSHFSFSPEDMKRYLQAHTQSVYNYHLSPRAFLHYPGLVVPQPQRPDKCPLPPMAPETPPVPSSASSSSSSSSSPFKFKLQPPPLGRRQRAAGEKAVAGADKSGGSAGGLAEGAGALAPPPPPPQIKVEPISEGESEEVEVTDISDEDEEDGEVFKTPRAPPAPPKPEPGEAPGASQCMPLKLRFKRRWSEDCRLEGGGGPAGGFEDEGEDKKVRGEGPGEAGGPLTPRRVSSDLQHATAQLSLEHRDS
# Method in brief: as §1
# [9] = molecular target: T5, ETV3L (Homo sapiens, UniProt Q6ZN32 1-361)
# T5 sequence: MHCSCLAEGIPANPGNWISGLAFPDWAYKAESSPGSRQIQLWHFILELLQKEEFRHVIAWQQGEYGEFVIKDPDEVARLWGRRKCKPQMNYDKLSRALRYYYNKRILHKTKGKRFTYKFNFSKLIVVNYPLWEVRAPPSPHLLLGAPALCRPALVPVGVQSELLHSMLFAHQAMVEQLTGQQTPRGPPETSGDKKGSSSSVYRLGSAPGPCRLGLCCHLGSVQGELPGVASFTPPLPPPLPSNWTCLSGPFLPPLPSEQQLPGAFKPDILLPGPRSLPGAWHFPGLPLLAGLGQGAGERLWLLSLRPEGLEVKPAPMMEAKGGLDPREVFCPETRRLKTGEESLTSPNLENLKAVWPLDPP
# Method in brief: as §1
# [10] = molecular target: T6, SPDEF (Homo sapiens, UniProt O95238 1-335)
# T6 sequence: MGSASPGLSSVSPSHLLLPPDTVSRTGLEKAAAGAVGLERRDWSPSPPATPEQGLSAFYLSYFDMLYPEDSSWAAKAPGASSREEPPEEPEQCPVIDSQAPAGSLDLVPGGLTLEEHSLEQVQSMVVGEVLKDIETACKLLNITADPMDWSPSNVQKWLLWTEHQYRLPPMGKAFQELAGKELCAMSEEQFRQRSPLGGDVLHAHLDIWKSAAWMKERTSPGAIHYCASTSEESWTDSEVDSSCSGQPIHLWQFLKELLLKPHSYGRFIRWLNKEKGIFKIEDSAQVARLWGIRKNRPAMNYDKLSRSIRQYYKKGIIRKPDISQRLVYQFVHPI
# Method in brief: as §1
# [11] = molecular target: T7, ETV3 (Homo sapiens, UniProt P41162-2 1-143)
# T7 sequence: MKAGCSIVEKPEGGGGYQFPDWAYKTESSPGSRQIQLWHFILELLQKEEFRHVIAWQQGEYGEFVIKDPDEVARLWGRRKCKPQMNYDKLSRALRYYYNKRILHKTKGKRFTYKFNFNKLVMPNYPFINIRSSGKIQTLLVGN
# Method in brief: as §1
# [12] = molecular target: ETV6 (Homo sapiens, UniProt P41212 1-452)
# ETV6, sequence (P41212 whole entry): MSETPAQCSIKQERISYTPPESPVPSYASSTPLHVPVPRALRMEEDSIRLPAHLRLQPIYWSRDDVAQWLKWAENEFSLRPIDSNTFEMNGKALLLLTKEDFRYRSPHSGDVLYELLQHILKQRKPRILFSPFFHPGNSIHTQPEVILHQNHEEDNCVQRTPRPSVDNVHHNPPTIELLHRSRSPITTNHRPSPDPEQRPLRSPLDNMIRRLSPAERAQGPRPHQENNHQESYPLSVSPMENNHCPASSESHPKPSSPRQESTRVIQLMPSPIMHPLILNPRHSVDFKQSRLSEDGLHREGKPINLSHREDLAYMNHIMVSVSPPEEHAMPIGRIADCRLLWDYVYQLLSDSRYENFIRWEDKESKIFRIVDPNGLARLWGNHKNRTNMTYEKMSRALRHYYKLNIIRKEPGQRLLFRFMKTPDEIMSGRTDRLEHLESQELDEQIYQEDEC
# Method in brief: as §1
sequence,measurement,setting,value
CGTCCA,binding signal,[1],"1.04 fold enrichment (6-mer frequency, TF over GST control)"
same,binding signal,[2],"1.05 fold enrichment (6-mer frequency, TF over GST control)"
same,binding signal,[3],"1.02 fold enrichment (6-mer frequency, TF over GST control)"
same,binding signal,[4],"1 fold enrichment (6-mer frequency, TF over GST control)"
same,binding signal,[5],"1.02 fold enrichment (6-mer frequency, TF over GST control)"
same,binding signal,[6],"1 fold enrichment (6-mer frequency, TF over GST control)"
same,binding signal,[7],"1.08 fold enrichment (6-mer frequency, TF over GST control)"
same,binding signal,[8],"1.02 fold enrichment (6-mer frequency, TF over GST control)"
same,binding signal,[9],"1.13 fold enrichment (6-mer frequency, TF over GST control)"
same,binding signal,[10],"1.07 fold enrichment (6-mer frequency, TF over GST control)"
same,binding signal,[11],"1.03 fold enrichment (6-mer frequency, TF over GST control)"
same,binding signal,[12],"1.04 fold enrichment (6-mer frequency, TF over GST control)"
